Assay results taken from PubChem BioAssay (NCATS).
A number with no mark means an inactive call. How the calls were made is not given here.

The compounds below were run on HIV-1 nucleocapsid protein NCp7 (binding to TG oligonucleotide) (assay: HIV Nucleocapsid (AID 346;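 further: potency is for inhibitors that block NC binding and lower polarization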)). Settings: HIV-1 NC / fluorescein-TGTGTGTG probe, fluorescence polarization.
How it was run: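 Fluorescence polarization readout: labelled TG4xF oligo (10 nM) with 100 nM nucleocapsid protein, high-salt (250mM NaCl) Hepes pH 7.5 buffer containing zinc and fresh reducing agents. Compounds added by pin tool; incubation 1 hr, room temperature.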
Potency means the concentration at half of the fitted maximal effect.

Structure (SMILES)	Potency [µM]
COc1ccc(NC(=O)N2CCCC3(CCNCC3)C2)cc1	> 20
CC(C)NC(=O)N1CCC2(CC1)CCN(S(=O)(=O)c1ccccc1)CC2	> 20
COc1ccccc1CNc1ncncc1-c1ccccc1C(F)(F)F	> 20
COc1ccccc1CN1CCC2(CC1)CCN(C(=O)c1cc(C(F)(F)F)cc(C(F)(F)F)c1)CC2	> 20
O=S(=O)(c1ccccc1)N1CCC2(CCN(c3ccncc3)CC2)CC1	> 20
COc1ccccc1CCn1c(=O)c(-c2cc(F)cc(F)c2)nc2cncnc21	> 20
COc1ccc(-n2c(=O)c(C)nc3cnc(Nc4cccc(OC)c4)nc32)cc1	> 20
COc1ccccc1-c1ccc2ncnc(N(C)Cc3ccco3)c2c1	> 20
COc1ncc2nc(-c3ccccc3)c(=O)n(CCc3ccccc3)c2n1	> 20
Cc1ccccc1-c1ccc2ncnc(NCCN3CCOCC3)c2c1	> 20
CC(=O)NCCNc1ncnc2ccc(-c3ccc4c(c3)OCO4)cc12	> 20
COc1ccc(-c2nc3cnc(OCc4ccccc4)nc3n(CCC#N)c2=O)cc1	> 20
Cc1noc(C)c1C(=O)N1CCC[C@@]2(CCN(c3ccccn3)C2)C1	> 20
O=C(c1csnn1)N1CCC2(CCN(Cc3cc(C(F)(F)F)cc(C(F)(F)F)c3)CC2)CC1	> 20
COc1ccc(C(=O)N2CCC3(CC2)CN(c2ncccn2)C3)cc1	> 20
CC(=O)NCCNc1nc(-c2ccc3c(c2)OCO3)nc2ccccc12	> 20
O=C(c1ccco1)N1CCC2(CC1)CCN(c1ccccc1)CC2	> 20
Cc1noc(C)c1C(=O)N1CCC2(CC1)CCN(c1ccncc1)CC2	> 20
O=c1cnc2cnc(OCc3ccccc3)nc2n1CCc1ccccc1	> 20
COc1ncc2nc(-c3ccc(Cl)cc3)c(=O)n(-c3ccccc3)c2n1	> 20

Structure (SMILES)	Potency [µM]
CC(C)NC(=O)N1CC[C@@]2(CCCN(C(=O)c3ccco3)C2)C1	> 20
CC(=O)NCCNc1nc(-c2ccc(C(=O)N(C)C)cc2)nc2ccccc12	> 20
COc1ccc(NC(=O)N2CCCC3(CCN(C(=O)c4ccco4)CC3)C2)cc1	> 20
Cc1cnc(CNc2ncncc2-c2ccccc2C(F)(F)F)cn1	> 20
CC(C)NC(=O)N1CCC2(CC1)CCN(C(=O)c1csnn1)CC2	> 20
O=C(c1csnn1)N1CCC[C@@]2(CCN(c3cccc(-c4ccccc4)c3)C2)C1	> 20
O=C(c1cccc(F)c1)N1CCC2(CC1)CCN(c1cccc(-c3ccccc3)c1)CC2	> 20
COc1ccccc1-c1cncnc1NCCc1cnc[nH]1	> 20
CCNc1ncc2nc(-c3ccc(F)cc3)c(=O)n(C[C@H]3CCCO3)c2n1	> 20
O=c1c(-c2ccc(F)cc2)nc2cnc(Nc3ccccc3)nc2n1C[C@H]1CCCO1	> 20
O=S(=O)(c1ccccc1)N1CCC2(CCN(c3ccccc3)CC2)CC1	> 20
O=C(Nc1ccccc1)N1CC[C@@]2(CCCN(C(=O)c3csnn3)C2)C1	> 20
Cn1cc(-c2nc3cnc(Oc4ccccc4)nc3n(C)c2=O)c2ccccc21	> 20
O=c1c(-c2ccc(Cl)cc2)nc2cncnc2n1Cc1ccccc1Cl	> 20
Cc1cnc(CNc2ccnc(-c3cccc(NS(C)(=O)=O)c3)n2)cn1	> 20
COc1cccc(Cn2c(=O)c(-c3ccc(F)cc3)nc3cnc(N4CCNCC4)nc32)c1	> 20
Cc1cccc(CNc2cc(-c3ccccc3Cl)ncn2)c1	> 20
Cc1nc2cnc(N3CCN(C)CC3)nc2n(-c2ccccc2)c1=O	> 20
O=C(c1cc(C(F)(F)F)cc(C(F)(F)F)c1)N1CCC[C@@]2(CCN(c3ncccn3)C2)C1	> 20
CN(Cc1ccco1)c1ccnc(-c2ccccc2C(F)(F)F)n1	> 20
